Experimental data published in PubChem BioAssay (NCI).
The panel holds about 83,000 compounds, 20% with a hit somewhere; the sample as a whole holds those more often.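 In brief: 96-well plates, 48 h treatment, single concentration, percent growth endpoint.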 Activity calls are given as the source filed them. The calls were made as follows: active = growth percent below 10; inactive = the rest.

Each molecule was assayed on SR leukemia (assay: NCI-60 one-dose screen, 48 h (100 = growth as untreated, 0 = no growth, -100 = all killed)). Conditions: 10 µM unless noted.

Structure (SMILES) | growth
O=c1c2cc(Br)cc(Br)c2nc(-c2ccc(Cl)cc2)n1/N=C\c1ccccc1F | 81% (inactive)
O=C(O)CSc1ccc(NCc2oc(CO)cc(=O)c2O)cc1 | 81.8% (inactive)
O=C(c1ccccc1)C1OC1C(=O)c1ccccc1 (centres undefined) | 14.3% (inactive)
CS(=O)(=O)c1ccc(C(=O)Nc2ccc(Cl)c(-c3ccccn3)c2)c(Cl)c1 | 9.7% (active)
COc1ccccc1/C=N\Nc1ccc([N+](=O)[O-])cn1 | 104% (inactive)
CCN1C(=O)N(CC)C2C1N=C(SC)N2/N=C/C=C/c1ccccc1OC (centres undefined) | 13.3% (inactive)
O=C(c1ccccc1)C(CCc1ccccn1)CCc1ccccn1 | 83.3% (inactive)
C=C[C@H]1CCC/C=C/[C@@H]2C[C@H](O)C[C@H]2[C@H](O)/C=C/C(=O)O1 | 0.87% (active)
CCN1C(=O)N(CC)C2C1NC(=O)N2/N=C/C=C/c1ccccc1 (centres undefined) | 20.3% (inactive)
O=[N+]([O-])c1ccc(N/N=C/c2ccccc2O)nc1 | 14.8% (inactive)
C#CCNc1nc(NCCNC(=O)CCl)nc(N(C)CCCCc2ccccc2)n1 | 62.1% (inactive)
O=S1(=O)NCCCN1CCNc1nccc(-c2c(-c3cccc(O)c3)nc3sccn23)n1 | 23.2% (inactive)
OC(CCCCCCCCC(O)CN1CCc2ccccc2C1)CN1CCc2ccccc2C1 (centres undefined) | 104% (inactive)
CCCCCCCCCCCCNC(=O)N[C@H](C(=O)N[C@H]1/C=C/CCNC(=O)/C=C/[C@H](C)NC1=O)C(C)C | -22.7% (active)
COc1ccccc1-[n+]1cc(-c2ccc(-c3ccccc3)cc2)n2c1CCCCC2 | 8.54% (active)
O=C(CCl)N1c2ccccc2Oc2ccc3ccccc3c21 | 9.32% (active)
C=C(c1ccc(C(=O)NCCCn2ccnc2)cc1)c1cc2c(cc1C)C(C)(C)CCC2(C)C | -27.2% (active)
COc1cc(CN2CCC(N3CCCC3=O)c3ccccc32)cc(OC)c1OC (centres undefined) | 59.1% (inactive)
CC(=O)Nc1ccc(/C=N/N2CCCCCC2)cc1 | 96.2% (inactive)
CCCCc1nc(Cl)c(C2CC(c3ccc(S(N)(=O)=O)cc3)=NN2c2cc(Cl)cc(Cl)c2)[nH]1 (centres undefined) | 0.947% (active)

Structure (SMILES) | growth
O=C1NN(C(=O)c2ccccc2)C(c2ccc(Cl)c(Cl)c2)=C/C1=C\c1ccccc1[N+](=O)[O-] | 6.01% [6.75 µM] (active)
O=C(NNC(=O)c1cccc(Cl)c1)c1ccccc1 | 85.8% (inactive)
Cc1c(C(N)=O)sc2ncn(CC(=O)NN=C3CCCCC3)c(=O)c12 | 82.9% (inactive)
Clc1cc(Cl)cc(-c2cnc3nonc3n2)c1 | 93.2% (inactive)
CCOC(=O)Cn1c(-c2nonc2NC(=O)c2ccccc2F)nc2ccccc21 | 10.8% (inactive)
COc1ccc(C(=O)O)cc1.[Ag] | 60.1% (inactive)
COc1cccc(C2C(C#N)=C(N)Oc3cc4c(cc32)OCO4)c1 (centres undefined) | 17.8% (inactive)
C=CCOC(=O)C1=C(C)NC2=C(C(=O)CCC2)C1c1ccc(F)cc1 (centres undefined) | 92.2% (inactive)
COc1cc(CN(c2ccc(C)cc2)C2OC(=O)c3ccccc32)cc(OC)c1OC (centres undefined) | -6.82% (active)
CN1C(=O)C(C(=O)/C=C/c2ccccc2C(=O)O)C(=O)N(C)C1=O | 98.1% (inactive)
CC1(C)OC2OC3C(CN)OC(c4ccccc4)OC3C2O1 (centres undefined) | 96.2% (inactive)
O=S(=O)(Cc1ccc(Cl)cc1Cl)c1ccc(Cl)cc1 | 24.3% (inactive)
COC(=O)OC1C(O[C@H]2C[C@H]3[C@@H]4CC=C5C[C@@H](O)CC[C@]5(C)[C@H]4CC[C@]3(C)[C@H]2[C@H](C)C(=O)CCC(C)C)OCC(O)C1OC1OCC(O)C(O)C1OC(=O)c1ccc(OC)cc1 (some centres undefined) | 2.6% (active)
CC(C)c1ccc2c(c1)CCC1C2CCCC1(C)NCc1ccccc1 (centres undefined) | 0.88% (active)
CC(=O)C1CCC2C3CC(C)=C4CC(O)CCC4(C)C3CCC12C (centres undefined) | 89.9% (inactive)
CC(CN1CCN(CC(C)Nc2ccnc3cc(Cl)ccc23)CC1)Nc1ccnc2cc(Cl)ccc12 (centres undefined) | -44.1% (active)
C=CCOC(=O)C1=C(C)NC2=C(C(=O)CC(C)(C)C2)C1c1ccc(OC)cc1 (centres undefined) | 98.8% (inactive)
CCCCCCCC/C=C/CCCCCCCC1=NC(C)(C)CN1c1ccccc1 | 71.8% (inactive)
COc1ccc2c(c1)N(Cc1ccc(Cl)cc1)CCC2N1CCCC1=O (centres undefined) | 34.2% (inactive)
